Our source for the growth inhibition call values is the antibiotic and cytotoxicity screens of Wong et al. (2023).

The structures appear in SMILES notation. The whole screen tested about 39,000 compounds, of which about 500 (1.3%) were called active. The list comes from a sample in which actives are over-represented; it also holds similar structures and randomly drawn compounds.

In this test the test system is S. aureus RN4220. The experiment in a line: growth inhibition call (relative growth <= 0.2). The note with it: 50 µM.
In the case of `Cn1cnc(CCNC(=O)C[C@H]2CC[C@H]3[C@@H](COC[C@@H](O)CN3C(=O)Nc3ccc(Cl)cc3)O2)c1`, the growth inhibition call was “inactive”.

Take `COC(=O)N/N=C/c1c[n+]([O-])c2ccccc2[n+]1[O-]`: the growth inhibition call is “inactive”.

As to `O=C(C[C@H]1CC[C@H]2[C@@H](COC[C@H](O)CN2C(=O)Nc2ccc(Cl)c(Cl)c2)O1)NCc1ccc(Cl)c(Cl)c1`, the growth inhibition call was “inactive”.

With `Cc1ccc(Cl)c(Nc2ccccc2C(=O)[O-])c1Cl.[Na+]`, the growth inhibition call was “inactive”.

As for `C[C@@H]1CN([C@H](C)CO)S(=O)(=O)c2ccc(C#Cc3ccc(F)cc3)cc2O[C@H]1CN(C)C(=O)CN(C)C`, the growth inhibition call is “inactive”.

Turning to `Cc1noc(C)c1S(=O)(=O)N(C)C[C@H]1Oc2ccc(NC(=O)CCC(F)(F)F)cc2CC(=O)N([C@H](C)CO)C[C@H]1C`, the growth inhibition call was “inactive”.

Turning to `C[C@@H]1CN([C@H](C)CO)C(=O)Cc2cc(NC(=O)CCN3CCOCC3)ccc2O[C@@H]1CN(C)S(=O)(=O)c1ccc(F)cc1`, the growth inhibition call was “inactive”.

Consider `C[C@@H]1CCCCO[C@@H](CN(C)S(=O)(=O)c2ccc(F)cc2)[C@H](C)CN([C@@H](C)CO)C(=O)c2cc(NC(=O)CCC(F)(F)F)ccc2O1`, for which the growth inhibition call was “inactive”.

In the case of `C[C@@H]1CN([C@@H](C)CO)C(=O)c2cccc(NC(=O)C3CCCCC3)c2O[C@H]1CN(C)C(=O)Nc1ccc(C(F)(F)F)cc1`, the growth inhibition call is “inactive”.

On to `CNC[C@@H]1OCCCC[C@@H](C)Oc2ccc(NC(=O)Nc3ccc(C(F)(F)F)cc3)cc2C(=O)N([C@@H](C)CO)C[C@H]1C`, for which the growth inhibition call was “inactive”.

Regarding `C[C@H](CO)N1C[C@H](C)[C@H](CN(C)Cc2ccc3c(c2)OCO3)OCCCC[C@H](C)Oc2ccc(NC(=O)CCC(F)(F)F)cc2C1=O`, the growth inhibition call was “inactive”.

Consider `Cc1nnc(NCCc2ccccc2)n(N)c1=O`, for which the growth inhibition call was “inactive”.

For the compound `O=C([O-])CCC(=O)OCC(NC(=O)C(Cl)Cl)C(O)c1ccc([N+](=O)[O-])cc1.[Na+]` (stereo not given), the growth inhibition call was “inactive”.

`C=C1C[C@]23CC[C@@H]4[C@@](C)(CCC[C@@]4(C)C(=O)O)[C@H]2CC[C@H]1C3`: the growth inhibition call is “active”.

Consider `C[C@@H]1CN([C@@H](C)CO)C(=O)c2cc(NS(=O)(=O)c3cn(C)cn3)ccc2O[C@@H](C)CCCCO[C@@H]1CN(C)Cc1ccc(C(F)(F)F)cc1`, for which the growth inhibition call was “inactive”.

In the case of `C[C@H](CO)N1C[C@H](C)[C@H](CN(C)Cc2ccccc2)Oc2ccc(NC(=O)CCN3CCOCC3)cc2CC1=O`, the growth inhibition call was “inactive”.

As for `N[C@@H](C(=O)N[C@@H]1C(=O)N2C(C(=O)O)=C(Cl)CC[C@H]12)c1ccccc1`, the growth inhibition call was “active”.

With `C[C@H](CO)N1C[C@H](C)[C@@H](CN(C)Cc2ccc(Cl)c(Cl)c2)Oc2ccc(NC(=O)Nc3cccc4ccccc34)cc2C1=O`, the growth inhibition call was “inactive”.

In the case of `C[C@H](CO)N1C[C@H](C)[C@@H](CN(C)Cc2ccc(Cl)c(Cl)c2)Oc2ccc(NC(=O)C3CCCCC3)cc2CC1=O`, the growth inhibition call is “inactive”.

Turning to `CCn1cnc2c(=O)[nH][nH]c(=O)c21`, the growth inhibition call was “inactive”.

For the compound `NCc1nc(CCc2ccccc2)cs1`, the growth inhibition call is “inactive”.

As for `Cc1ccc(S[C@]2(C(=O)NC3CC3)CC(=O)N(Cc3ccccc3C(F)(F)F)[C@@H]2c2ccc(CO)cc2I)cc1`, the growth inhibition call is “inactive”.

Consider `Cc1cc(C)c(S(N)(=O)=O)cc1S(N)(=O)=O`, for which the growth inhibition call is “inactive”.

In the case of `COc1ccc(C[C@H](N)C(=O)N[C@H]2[C@@H](O)[C@@H](n3cnc4c(N(C)C)ncnc43)O[C@@H]2CO)cc1`, the growth inhibition call is “active”.

With `C[C@H]1CN([C@@H](C)CO)S(=O)(=O)c2ccc(C#Cc3ccc(F)cc3)cc2O[C@@H]1CN(C)C(=O)CN(C)C`, the growth inhibition call is “inactive”.

Turning to `CN(C)[C@@H]1C(=O)[C@@H](C(N)=O)C(=O)[C@@]2(O)C(=O)[C@@H]3C(=O)c4c(O)c(NC(=O)CN5CCCC5)cc(F)c4C[C@H]3C[C@@H]12`, the growth inhibition call is “active”.

With `O=C(N[C@@H](c1ccc2c(c1)OCO2)c1ccccn1)C1CCN(CCOc2ccc(Cl)cc2Cl)CC1`, the growth inhibition call is “inactive”.

As for `C[C@H]1CCCCO[C@@H](CN(C)S(=O)(=O)c2ccccc2)[C@@H](C)CN([C@@H](C)CO)C(=O)c2cc(NC(=O)c3ccccc3)ccc2O1`, the growth inhibition call is “inactive”.

With `O=C(C[C@H]1CC[C@@H]2[C@H](COC[C@@H](O)CN2C(=O)Nc2cc(Cl)cc(Cl)c2)O1)N1CCOCC1`, the growth inhibition call was “inactive”.

Turning to `Cc1noc(C)c1NC(=O)N(C)C[C@@H]1OCCCC[C@@H](C)Oc2ccc(NC(=O)CCC(F)(F)F)cc2C(=O)N([C@H](C)CO)C[C@@H]1C`, the growth inhibition call is “inactive”.

Consider `C[C@@H](NS(=O)(=O)c1cccc(F)c1)C(=O)O`, for which the growth inhibition call was “inactive”.

As to `C[C@H](CO)N1C[C@H](C)[C@@H](CN(C)CC2CC2)Oc2ccc(NS(=O)(=O)c3cccs3)cc2C1=O`, the growth inhibition call was “inactive”.

Turning to `C[C@@H]1CN([C@H](C)CO)C(=O)c2cc(C#CCN(C)C)cnc2O[C@@H]1CN(C)S(=O)(=O)c1cn(C)cn1`, the growth inhibition call was “inactive”.

`C[C@H]1CCCC[C@]12NC(=O)NC2=O`: the growth inhibition call was “inactive”.

Regarding `COc1ccc(/C=C/CN2CCC(C(=O)N[C@@H](c3ccc(F)cc3)c3ccc4ccccc4n3)CC2)cc1`, the growth inhibition call was “inactive”.

Regarding `COc1cc(F)c(F)c(Nc2ccc(I)cc2F)c1NS(=O)(=O)C1(C[C@H](O)CO)CC1`, the growth inhibition call is “active”.

In the case of `Cc1scc2c1N(C(=O)CN1CCN(C)CC1)c1ccccc1NC2=O.Cl`, the growth inhibition call was “active”.

Regarding `COc1cc(C)c(C(=O)O)c(O)c1`, the growth inhibition call was “inactive”.

Consider `O=C1NCCN1c1cccnc1`, for which the growth inhibition call is “inactive”.

As to `C[C@H](CO)N1C[C@H](C)[C@H](CN(C)Cc2cccc(F)c2)Oc2cc(C#CC3CC3)ccc2S1(=O)=O`, the growth inhibition call was “inactive”.

With `C[C@@H]1CN([C@@H](C)CO)C(=O)c2cc(NC(=O)NC3CCCCC3)ccc2O[C@@H](C)CCCCO[C@H]1CN(C)S(=O)(=O)c1ccccc1`, the growth inhibition call was “inactive”.

Turning to `C[C@H](CO)N1C[C@H](C)[C@@H](CN(C)S(=O)(=O)c2cccs2)OCCCC[C@H](C)Oc2ccc(NC(=O)Nc3cccc4ccccc34)cc2C1=O`, the growth inhibition call is “inactive”.

In the case of `CO[C@H]1CN(C)C(=O)c2ccc(NS(C)(=O)=O)cc2OC[C@H](C)N(C(=O)C2CCOCC2)C[C@H]1C`, the growth inhibition call was “inactive”.

As for `CCO[C@@H]1OC(C(=O)N2CCOCC2)=C[C@H](c2ccccc2)[C@H]1CCCOC(=O)NCCCCCC(=O)NO`, the growth inhibition call is “inactive”.

As to `COc1ccc(CN(C)C[C@H]2OCCCC[C@H](C)Oc3ccc(NS(=O)(=O)c4c(C)noc4C)cc3C(=O)N([C@@H](C)CO)C[C@@H]2C)cc1`, the growth inhibition call was “inactive”.

`CC(NCCCc1cccc(C(F)(F)F)c1)c1cccc2ccccc12.Cl` (stereo not given): the growth inhibition call is “active”.

On to `C[C@H]1O[C@@H](OC[C@H]2O[C@@H](OC[C@]3(C)[C@H]4CC[C@@]5(C)[C@H](CC[C@H]6C7=CC(C)(C)CC[C@]7(C(=O)O)CC[C@@]65C)[C@@]4(C)CC[C@@H]3O)[C@@H](O)[C@@H](O)[C@@H]2O)[C@@H](O)[C@@H](O)[C@@H]1O`, for which the growth inhibition call was “inactive”.

`CN(C)C(=O)c1ccc(-c2cccc(-c3nc(C(=O)NC4CCCC4)cc4c3[C@@H](CCO)N([S@](=O)C(C)(C)C)C4)c2)cc1`: the growth inhibition call was “inactive”.

On to `Cc1cccnc1[C@@H](NC(=O)C1CCN(CCOc2ccc(Cl)cc2Cl)CC1)c1ccc(Cl)cc1`, for which the growth inhibition call was “active”.

Turning to `O=C(C[C@@H]1CC[C@@H]2[C@H](COC[C@H](O)CN2C(=O)Nc2ccc(Cl)cc2)O1)NCCc1ccncc1`, the growth inhibition call is “inactive”.

As to `COc1ccc(NC(=O)N(C)C[C@@H]2OCCCC[C@H](C)Oc3ccc(NS(=O)(=O)c4ccc(Cl)cc4)cc3C(=O)N([C@H](C)CO)C[C@H]2C)cc1`, the growth inhibition call is “inactive”.

Take `O=C(C[C@@H]1CC[C@H]2[C@@H](COC[C@H](O)CN2Cc2cc(F)ccc2F)O1)N[C@@H]1CCN(Cc2ccccc2)C1`: the growth inhibition call was “inactive”.

`O=C1OC2(c3ccccc31)c1cc(I)c(O)c(I)c1Oc1c2cc(I)c(O)c1I`: the growth inhibition call is “active”.

Turning to `CN(C)[C@@H]1C(=O)[C@@H](C(N)=O)C(=O)[C@@]2(O)C(=O)[C@H]3C(=O)c4c(O)ccc(Cl)c4[C@@H](O)[C@H]3C[C@@H]12`, the growth inhibition call was “active”.

In the case of `COc1ccccc1CNC(=O)C[C@H]1CC[C@H]2[C@@H](COC[C@@H](O)CN2C(=O)Nc2ccc(Cl)cc2)O1`, the growth inhibition call is “inactive”.

On to `Cc1cc(C(=O)Nc2cccc3c2O[C@H](CN(C)C(=O)NC(C)C)[C@@H](C)CN([C@H](C)CO)C3=O)n(C)n1`, for which the growth inhibition call was “inactive”.

Regarding `C[N+](C)(C)CCCCCCNC(=O)[C@H]1C[C@H]2C(=O)N[C@@H](CCCC[N+](C)(C)C)C(=O)N2[C@H]1c1ccc(O)cc1`, the growth inhibition call is “inactive”.

In the case of `C[C@H]1CN([C@@H](C)CO)S(=O)(=O)c2ccc(C#CCN(C)C)cc2O[C@@H]1CN(C)C(=O)c1ccccc1F`, the growth inhibition call is “inactive”.

As for `Cc1noc(C)c1NC(=O)Nc1ccc2c(c1)C(=O)N([C@@H](C)CO)C[C@H](C)[C@H](CN(C)C(=O)Nc1ccc(C(F)(F)F)cc1)O2`, the growth inhibition call was “active”.

As for `O=C(C[C@@H]1CC[C@H]2[C@@H](COC[C@@H](O)CN2C(=O)Nc2cccc(Cl)c2)O1)NCc1ccccc1F`, the growth inhibition call is “inactive”.

Regarding `Cc1ccc(S(=O)(=O)N(C)C[C@H]2OCCCC[C@@H](C)Oc3ccc(NC(=O)CCCCCC(=O)Nc4ccccc4N)cc3C(=O)N([C@H](C)CO)C[C@@H]2C)cc1`, the growth inhibition call was “inactive”.

Consider `Nc1nnnn1-c1ccccc1`, for which the growth inhibition call is “active”.

Turning to `Oc1c(Cl)cc(Cl)cc1Sc1cc(Cl)cc(Cl)c1O`, the growth inhibition call is “inactive”.

On to `O=C(C[C@@H]1CC[C@@H]2[C@H](COC[C@@H](O)CN2C(=O)c2ccncc2)O1)NCc1ccc(-c2ccccc2)cc1`, for which the growth inhibition call is “inactive”.

Regarding `O=C(C[C@H]1CC[C@H]2[C@@H](COC[C@@H](O)CN2C(=O)Nc2ccc(Cl)c(Cl)c2)O1)NCc1ccc(Cl)c(Cl)c1`, the growth inhibition call was “inactive”.
